Measured values as given in the supplement of paper PMC7156485.
± gives the standard deviation of the averaged measurements.

What was measured:
Details in all cases: concentration: 10 µM; 24 h
HCC1569 [1] = test: cell number relative to DMSO (% of DMSO); higher = more cells (less growth inhibition / toxicity)
Summary of the method: (§1)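 In 384-well plates holding 800 HCC1569 or TDF cells per well in RPMI with 10% FBS, compounds were tested at 10 µM for 24 h at 37 °C in triplicate. Fixation used 3.7% formaldehyde. Staining used a rabbit anti-H1.0 antibody with an AlexaFluor 647 secondary, plus DAPI. Each value, H1.0 nuclear intensity or cell number, is a median of replicates shown as percent of the plate control, and HCC1569 values were smoothed for positional effects.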

TDF [2] = test: as above
Summary of the method: as §1

TDF [3] = test: H1.0 immunofluorescence intensity relative to DMSO (% of DMSO); higher = stronger H1.0 induction, active = 120 or more
Summary of the method: as §1

HCC1569 [4] = test: H1.0 immunofluorescence intensity relative to DMSO (% of DMSO); higher = stronger H1.0 induction, active = 140 or more
Summary of the method: as §1
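Throughout, for H1.0 immunofluorescence intensity relative to DMSO: TDF is a line of transformed human dermal fibroblasts of mesenchymal origin.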
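Throughout, for cell number relative to DMSO: TDF denotes transformed human dermal fibroblasts of mesenchymal origin.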

SMILES	cell number (HCC1569 [1])	cell number (TDF [2])	H1.0 immunofluorescence intensity (TDF [3])	H1.0 immunofluorescence intensity (HCC1569 [4])
COc1cc2ncnc(N3CCN(C(=O)Nc4ccc(Oc5ccccc5)cc4)CC3)c2cc1OC [PDGF Receptor Tyrosine Kinase Inhibitor III]	72.2	62.2	102 (inactive)	215 (active)
COc1ccccc1OCCNCC(O)COc1cccc2[nH]c3ccccc3c12 (configuration not stated) [Carvedilol]	92.6 ± 15	104 ± 4.5	99.3 (inactive)	106 (inactive)
C=C1C(=CC=C2CCCC3(C)C2CCC3C(C)CCCC(C)(C)O)CC(O)CC1O (configuration not stated) [Calcitriol]	102	100	98.2 (inactive)	112 (inactive)
Cl.Cl.Nc1nccc(-c2c(-c3ccc(F)cc3)ncn2C2CCCCC2)n1	80.6	92.2	79.8 (inactive)	130 (inactive)
CCCCCCCCC=CCCCCCCCCCC(=O)O [11(E)-Eicosenoic acid]	102	101	101 (inactive)	102 (inactive)
CCCCCCCCC=CCCCCCCCCCC(=O)O [11(Z)-Eicosenoic acid]	105	105	98.9 (inactive)	101 (inactive)
COc1ccccc1N1CCN(CCCCNC(=O)c2ccc3ccccc3c2)CC1 [N-{4-[4-(2-methoxyphenyl)-1-piperazinyl]butyl}-2-naphthamide]	96.6	98.1	96.7 (inactive)	114 (inactive)
CCC=CCC=CCC=CCC=CCC=CCCCC(=O)O	98	102	90.4 (inactive)	96.4 (inactive)
Cl.Fc1ccc(C(OCCCc2cnc[nH]2)c2ccc(F)cc2)cc1	99.8	108	88.3 (inactive)	99.8 (inactive)
O=C(O)c1cc([N+](=O)[O-])ccc1NCCCc1ccccc1 [5-Nitro-2-(3-phenylpropylamino)benzoic acid]	105	102	91 (inactive)	88.1 (inactive)
CC(C)(C)C(=O)OCOC(=O)[C@@H]1N2C(=O)[C@@H](/N=C/N3CCCCCC3)[C@H]2SC1(C)C	84.7	93.4	89 (inactive)	115 (inactive)
CCCCCN(CCCCC)C(=O)C(CCC(=O)[O-])NC(=O)c1ccc(Cl)c(Cl)c1.[Na+] (configuration not stated) [Lorglumide sodium]	103	107	100 (inactive)	89.8 (inactive)
Cl.Nc1cc(Cl)c(NC2=NCCN2)c(Cl)c1 [p-Aminoclonidine hydrochloride]	100	114	97.1 (inactive)	88.3 (inactive)
CCN1CCCC1CNC(=O)c1c(OC)ccc(Br)c1OC (configuration not stated) [Remoxipride]	101	101	96.7 (inactive)	108 (inactive)
CC(=O)Nc1nnc(S(N)(=O)=O)s1 [Acetazolamide]	104	106	86.9 (inactive)	83.3 (inactive)
CC1(COc2ccc(CC3SC(=O)NC3=O)cc2)CCCCC1 (configuration not stated) [Ciglitazone]	99.8	91.8	102 (inactive)	96.6 (inactive)
CC(C)N=c1cc2n(-c3ccc(Cl)cc3)c3ccccc3nc-2cc1Nc1ccc(Cl)cc1	89.6	72.2	109 (inactive)	118 (inactive)
CC(C)Cn1cnc2c(N)nc3ccccc3c21 [Imiquimod]	102	93.4	95.3 (inactive)	108 (inactive)
CN(C)CCC=C1c2ccccc2CCc2ccccc21.Cl [Amitriptyline.HCl]	105	89.4	99.6 (inactive)	123 (inactive)
CCOc1cc(N2CCC(O)CC2)ccc1Nc1ncc2c(n1)N(C)c1ccccc1C(=O)N2C	85.6	72.2	117 (inactive)	169 (active)
CSC(=N)N.CSC(=N)N.O=S(=O)(O)O [S-Methylisothiourea hemisulfate]	103	98.6	93.5 (inactive)	96.7 (inactive)
Clc1ccc(C(c2ccccc2Cl)C(Cl)Cl)cc1 (configuration not stated) [1-(2-Chlorophenyl)-1-(4-chlorophenyl)-2,2-dichloroethane]	96.1	106	98.3 (inactive)	92.9 (inactive)
Cl.Nc1nc2ccc(OC(F)(F)F)cc2s1 [Riluzole.HCl]	101	89.9	96.2 (inactive)	94.8 (inactive)
